Inconclusive results are not listed. Active and inactive are the calls of the source. Unless noted, calls follow the shape of the dose curve; as a rule, active = well fitted curve in the direction sought with a large enough effect in the repeat runs; inconclusive = weak or mixed curves; inactive = no such curve, though single readings can be large; an effect the other way counts as inactive or inconclusive.
Columns and labels:
[1] = biological target: Aryl hydrocarbon receptor (Homo sapiens) (UniProt P35869); test: qHTS assay to identify small molecule that activate the aryl hydrocarbon receptor (AhR) signaling pathway (AID 743085); also: nearly all actives have a fitted effect of over 15% in size; also: potency is read from the fitted curve at half-maximal effect;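 as to activation: HG2L7.5c1 human HepG2 liver cells with stably integrated DRE-driven firefly reporter; series mostly up to about 70 µM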
Summary of the method: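 HepG2 cells stably carrying a 20-DRE firefly luciferase reporter (HG2L7.5c1) treated with compound for 24 hr at 37C. Luciferase read by ONE-Glo luminescence, with CellTiter-Fluor viability read first.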

[2] = qHTS assay to identify small molecule that activate the aryl hydrocarbon receptor (AhR) signaling pathway - cell viability counter screen (AID 743086);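 also: HepG2 liver cells carrying the AhR DRE luciferase reporter; series mostly up to about 70 µM; nearly all actives have a fitted effect of over 45% in size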
Summary of the method: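 HepG2-AhR-luc (HG2L7.5c1) cells, 4000/well, treated 24 h at 37 C with compound; viability measured as CellTiter-Fluor fluorescence after 30 min in the same wells as the luciferase read.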

[3] = biological target: Peroxisome proliferator-activated receptor gamma (Homo sapiens) (UniProt P37231); test: qHTS assay to identify small molecule agonists of the peroxisome proliferator-activated receptor gamma (PPARg) signaling pathway (AID 743094; active = well fitted activation curve with a large enough effect in the signal ratio in the repeat runs, not every such curve was filed as active; the % refers to the signal ratio)
Summary of the method: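 Compounds dissolved in DMSO were added to PPARg UAS-bla HEK293H cells for 17 h at 37C, and reporter expression was quantified by fluorescence intensity after 1 h with LiveBLAzer B/G FRET substrate.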

[4] = biological target: Peroxisome proliferator-activated receptor gamma (Homo sapiens) (UniProt P37231); test: qHTS assay to identify small molecule antagonists of the peroxisome proliferator-activated receptor gamma (PPARg) signaling pathway (AID 743191; calls by dose curve; also: series mostly up to about 63 µM; nearly all actives have a fitted effect of over 30% in size)
Summary of the method: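 GeneBLAzer PPARg UAS-bla HEK293H cells, 5 h post-plating, exposed to compounds 17 h at 37C. LiveBLAzer B/G FRET substrate added for 1 h at room temperature; beta-lactamase reporter read by fluorescence intensity.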

[5] = qHTS assay to identify small molecule antagonists of the peroxisome proliferator-activated receptor gamma (PPARg) signaling pathway - cell viability counter screen (AID 743194); also: nearly all actives have a fitted effect of over 55% in size
Summary of the method: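 Cytotoxicity counter screen in PPARg-bla HEK293H cells, same wells as reporter assay. Compounds plus 50 nM rosiglitazone (final) for 17 h at 37 C, then viability read by CellTiter-Glo luminescence.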

[6] = qHTS assay for small molecule agonists of the antioxidant response element (ARE) signaling pathway (AID 743202; active = well fitted activation curve with a large enough effect in the signal ratio in the repeat runs, not every such curve was filed as active; the % refers to the signal ratio; also: potency is read from the fitted curve at half-maximal effect)
Summary of the method: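 Agonist mode reporter screen: HepG2 cells with ARE-controlled beta-lactamase are incubated with test compounds for 16 h at 37 C, and beta-lactamase activity is measured as fluorescence of cleaved B/G FRET substrate.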

[7] = qHTS assay for small molecule agonists of the antioxidant response element (ARE) signaling pathway - cell viability counter screen (AID 743203; calls by dose curve; also: nearly all actives have a fitted effect of over 55% in size)
Summary of the method: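 Following 16 hrs of compound treatment at 37C, HepG2 cells with an ARE-controlled beta-lactamase gene were lysed with CellTiter-Glo. Luminescence was read after 30 min at room temperature.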

[8] = qHTS assay for small molecule activators of the heat shock response signaling pathway - cell viability counter screen (AID 743209); also: nearly all actives have a fitted effect of over 50% in size
Summary of the method: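 Readout: CellTiter-Glo luminescence, 30 min at room temperature. System: HSE-bla HeLa cells, 1500/well, plated overnight. Treatment: compounds in DMSO, 5 h at 37 C.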

[9] = qHTS assay for small molecule activators of the heat shock response signaling pathway (AID 743210; active = well fitted activation curve with a large enough effect in the signal ratio in the repeat runs, with a control signal flat, not every such curve was filed as active; the % refers to the signal ratio;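 also: HeLa cells with beta-lactamase reporter driven by heat shock elements; series mostly up to about 63 µM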)
Summary of the method: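 Quantitative high-throughput format using an engineered HeLa line in which heat shock response elements drive beta-lactamase; after 5 h with compound, cells received a B/G FRET substrate and fluorescence was read.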

[10] = qHTS assay to identify small molecule agonists of the peroxisome proliferator-activated receptor delta (PPARd) signaling pathway - cell viability counter screen (AID 743211); also: nearly all actives have a fitted effect of over 55% in size
Summary of the method: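 PPARd-bla HEK293H cells (3000/well) were pre-incubated 5 h at 37 C, then exposed to compound for 17 h at 37 C. After 2 h with LiveBLAzer substrate, CellTiter-Glo was added to the same wells; luminescence read after 30 min at room temperature.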

[11] = biological target: Peroxisome proliferator-activated receptor delta (Homo sapiens) (UniProt Q03181); test: qHTS assay to identify small molecule agonists of the peroxisome proliferator-activated receptor delta (PPARd) signaling pathway (AID 743212; calls by dose curve)
Summary of the method: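 Quantitative high-throughput agonist screen in a HEK293H beta-lactamase reporter line under UAS control. Compounds in DMSO, at 37 C. Fluorescence read after 2 h with FRET substrate at room temperature.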

[12] = qHTS assay to identify small molecule antagonists of the peroxisome proliferator-activated receptor delta (PPARd) signaling pathway - cell viability counter screen (AID 743213); also: nearly all actives have a fitted effect of over 50% in size
Summary of the method: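 PPARd-bla HEK293H cells (3000/well) got compound plus 300 nM L165041 agonist for 17 h at 37 C. Viability in the same wells came from CellTiter-Glo luminescence after 30 min at room temperature.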

[13] = biological target: Peroxisome proliferator-activated receptor delta (Homo sapiens) (UniProt Q03181); test: qHTS assay to identify small molecule antagonists of the peroxisome proliferator-activated receptor delta (PPARd) signaling pathway (AID 743215; active = well fitted inhibition curve with a large enough effect in the signal ratio in the repeat runs, not every such curve was filed as active; the % refers to the signal ratio;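 also: cells stimulated with agonist L165041 at 300 nM final during compound exposure; series mostly up to about 62 µM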)
Summary of the method: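 HEK293H UAS-bla, PPARd; agonist L165041 300 nM final with cpd in DMSO; 37 C 17 h; FRET substrate, RT 2 h; fluorescence intensity.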

[14] = qHTS assay to identify small molecule agonists of the farnesoid-X-receptor (FXR) signaling pathway - cell viability counter screen (AID 743218); also: nearly all actives have a fitted effect of over 45% in size
Summary of the method: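 Parallel cytotoxicity test: compound-treated (16 h, 37 C) HEK 293T FXR-bla reporter cells were lysed with CellTiter-Glo and luminescence recorded.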

[15] = qHTS assay to identify small molecule antagonists of the farnesoid-X-receptor (FXR) signaling pathway - cell viability counter screen (AID 743221; active = well fitted cell-killing curve with a large enough effect in the repeat runs, not every such curve was filed as active; also: nearly all actives have a fitted effect of over 50% in size)
Summary of the method: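 GeneBLAzer FXR-UAS-bla HEK 293T cells, compound plus chenodeoxycholic acid (50 uM final), 16 h at 37 C. CellTiter-Glo added to the same wells after the beta-lactamase read; luminescence read after 30 min at room temperature as viability.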

[16] = biological target: Vitamin D3 receptor (Homo sapiens) (UniProt P11473); test: qHTS assay to identify small molecule antagonists of the vitamin D receptor (VDR) signaling pathway (AID 743223; active = well fitted inhibition curve with a large enough effect in the signal ratio in the repeat runs, not every such curve was filed as active; the % refers to the signal ratio)
Summary of the method: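 VDR-bla cells were treated with compound plus 3 nM final 1alpha,25-dihydroxyvitamin D3 for 16 h at 37C. Beta-lactamase reporter read by B/G FRET substrate fluorescence after 2 h at room temperature. qHTS format.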

[17] = qHTS assay to identify small molecule agonists of the vitamin D receptor (VDR) signaling pathway - cell viability counter screen (AID 743224); also: series mostly up to about 63 µM; nearly all actives have a fitted effect of over 50% in size
Summary of the method: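 Plated VDR-bla cells (4 h, 37C) received compound, incubated 16 h, then LiveBLAzer substrate 2 h RT; CellTiter-Glo added afterwards, luminescence read at 30 min.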

[18] = biological target: Vitamin D3 receptor (Homo sapiens) (UniProt P11473); test: qHTS assay to identify small molecule agonists of the vitamin D receptor (VDR) signaling pathway (AID 743222; calls by dose curve)
Summary of the method: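 In VDR-bla cells, compound-induced beta-lactamase expression is quantified by FRET substrate fluorescence. Treatment lasts 16 h at 37C; substrate develops 2 h at room temperature.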

[19] = biological target: Bile acid receptor (Homo sapiens) (UniProt Q96RI1); test: qHTS assay to identify small molecule antagonists of the farnesoid-X-receptor (FXR) signaling pathway (AID 743217; active = well fitted inhibition curve with a large enough effect in the signal ratio in the repeat runs, not every such curve was filed as active; the % refers to the signal ratio)
Summary of the method: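 GeneBLAzer FXR-UAS-bla HEK 293T, CDCA-stimulated (50 uM final). Compound treatment 16 h, 37 °C. Detection: beta-lactamase cleavage of B/G FRET substrate, fluorescence.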

[20] = biological target: Bile acid receptor (Homo sapiens) (UniProt Q96RI1); test: qHTS assay to identify small molecule agonists of the farnesoid-X-receptor (FXR) signaling pathway (AID 743220; active = well fitted activation curve with a large enough effect in the signal ratio in the repeat runs, not every such curve was filed as active; the % refers to the signal ratio)
Summary of the method: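 Beta-lactamase reporter under UAS control in GeneBLAzer FXR HEK 293T cells (5000/well) measured with LiveBLAzer FRET substrate after 2 h at room temperature. Compound exposure lasted 16 h at 37C.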

Measured: Potency

Sequence of Vitamin D3 receptor (Homo sapiens) (P11473 whole entry, looked up): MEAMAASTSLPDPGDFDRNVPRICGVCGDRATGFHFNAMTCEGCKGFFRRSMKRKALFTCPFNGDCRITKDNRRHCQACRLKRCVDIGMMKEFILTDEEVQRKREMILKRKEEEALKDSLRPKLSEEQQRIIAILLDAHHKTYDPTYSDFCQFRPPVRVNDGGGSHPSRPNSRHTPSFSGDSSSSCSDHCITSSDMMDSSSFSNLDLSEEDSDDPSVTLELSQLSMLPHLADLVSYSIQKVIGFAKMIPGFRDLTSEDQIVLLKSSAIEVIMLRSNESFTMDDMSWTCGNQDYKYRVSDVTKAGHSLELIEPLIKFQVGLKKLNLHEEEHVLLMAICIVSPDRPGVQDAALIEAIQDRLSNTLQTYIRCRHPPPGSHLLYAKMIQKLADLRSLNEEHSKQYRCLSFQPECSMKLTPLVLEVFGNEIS
Sequence of Aryl hydrocarbon receptor (Homo sapiens) (P35869 whole entry, looked up): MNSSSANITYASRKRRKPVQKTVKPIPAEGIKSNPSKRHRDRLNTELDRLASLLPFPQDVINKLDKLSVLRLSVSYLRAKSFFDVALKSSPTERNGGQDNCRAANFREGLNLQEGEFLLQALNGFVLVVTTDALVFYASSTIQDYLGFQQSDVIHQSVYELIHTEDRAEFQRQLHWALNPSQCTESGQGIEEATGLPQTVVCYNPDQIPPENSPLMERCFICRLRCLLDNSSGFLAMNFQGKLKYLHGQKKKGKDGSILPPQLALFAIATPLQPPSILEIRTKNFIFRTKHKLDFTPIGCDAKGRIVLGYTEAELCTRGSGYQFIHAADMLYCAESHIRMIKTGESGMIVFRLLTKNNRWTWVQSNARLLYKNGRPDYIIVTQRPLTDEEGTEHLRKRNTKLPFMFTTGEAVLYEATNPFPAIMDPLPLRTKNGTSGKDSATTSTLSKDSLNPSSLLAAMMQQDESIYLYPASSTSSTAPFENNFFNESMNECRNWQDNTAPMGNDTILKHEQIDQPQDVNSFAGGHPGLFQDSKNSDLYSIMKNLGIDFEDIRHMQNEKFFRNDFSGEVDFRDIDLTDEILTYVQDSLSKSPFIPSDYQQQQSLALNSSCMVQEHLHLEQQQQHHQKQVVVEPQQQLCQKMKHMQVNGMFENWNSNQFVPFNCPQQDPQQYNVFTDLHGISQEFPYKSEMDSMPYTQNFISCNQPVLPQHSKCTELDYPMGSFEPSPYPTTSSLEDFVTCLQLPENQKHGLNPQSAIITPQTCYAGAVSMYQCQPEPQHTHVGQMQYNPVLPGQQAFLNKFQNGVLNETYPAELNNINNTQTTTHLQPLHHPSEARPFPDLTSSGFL
Sequence of Peroxisome proliferator-activated receptor gamma (Homo sapiens) (P37231 whole entry, looked up): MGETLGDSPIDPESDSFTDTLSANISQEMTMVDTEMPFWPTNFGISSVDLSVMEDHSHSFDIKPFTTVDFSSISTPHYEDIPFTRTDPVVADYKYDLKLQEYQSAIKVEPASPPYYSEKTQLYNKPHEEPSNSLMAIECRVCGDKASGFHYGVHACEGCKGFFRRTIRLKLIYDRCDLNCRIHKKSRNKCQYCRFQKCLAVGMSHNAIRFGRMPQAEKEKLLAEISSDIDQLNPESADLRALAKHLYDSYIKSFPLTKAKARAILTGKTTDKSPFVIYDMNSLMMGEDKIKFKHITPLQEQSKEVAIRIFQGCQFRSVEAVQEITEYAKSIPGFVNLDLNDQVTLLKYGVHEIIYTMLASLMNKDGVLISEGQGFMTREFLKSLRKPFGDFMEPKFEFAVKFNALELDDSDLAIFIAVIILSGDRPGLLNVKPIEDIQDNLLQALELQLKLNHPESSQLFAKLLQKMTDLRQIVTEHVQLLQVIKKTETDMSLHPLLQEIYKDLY
Sequence of Bile acid receptor (Homo sapiens) (Q96RI1 whole entry, looked up): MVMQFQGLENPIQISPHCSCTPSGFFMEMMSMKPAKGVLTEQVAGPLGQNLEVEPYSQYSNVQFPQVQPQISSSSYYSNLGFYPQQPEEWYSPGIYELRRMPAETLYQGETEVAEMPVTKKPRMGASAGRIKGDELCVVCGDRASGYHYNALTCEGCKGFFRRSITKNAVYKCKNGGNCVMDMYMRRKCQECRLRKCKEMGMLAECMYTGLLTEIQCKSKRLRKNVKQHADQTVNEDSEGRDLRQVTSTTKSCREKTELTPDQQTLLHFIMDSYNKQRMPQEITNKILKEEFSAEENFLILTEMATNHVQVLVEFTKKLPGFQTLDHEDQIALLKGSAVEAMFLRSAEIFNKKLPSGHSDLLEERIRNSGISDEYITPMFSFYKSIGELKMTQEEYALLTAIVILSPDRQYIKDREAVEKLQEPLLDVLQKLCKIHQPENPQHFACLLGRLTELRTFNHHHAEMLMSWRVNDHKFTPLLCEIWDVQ
Sequence of Peroxisome proliferator-activated receptor delta (Homo sapiens) (Q03181 whole entry, looked up): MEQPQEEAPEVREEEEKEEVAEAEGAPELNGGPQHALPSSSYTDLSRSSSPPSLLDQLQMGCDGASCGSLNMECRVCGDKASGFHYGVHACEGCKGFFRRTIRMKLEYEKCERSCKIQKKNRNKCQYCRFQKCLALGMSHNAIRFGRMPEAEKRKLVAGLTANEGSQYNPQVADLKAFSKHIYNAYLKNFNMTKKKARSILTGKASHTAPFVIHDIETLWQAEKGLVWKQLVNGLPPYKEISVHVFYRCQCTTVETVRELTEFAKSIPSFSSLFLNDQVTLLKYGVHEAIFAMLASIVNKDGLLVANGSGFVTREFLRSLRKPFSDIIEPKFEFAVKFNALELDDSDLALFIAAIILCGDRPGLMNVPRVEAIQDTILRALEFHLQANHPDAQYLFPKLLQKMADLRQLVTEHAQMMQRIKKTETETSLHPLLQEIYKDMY

CC(C)=CCC/C(C)=C/COC=O
not listed: [17] | [18] | [19] | [20]
inactive: all other assays above

O=C(CN1CCNCC1)NC1CCCCC1
not listed: [16] | [17] | [18] | [19] | [20]
inactive: all other assays above

COC(=O)/C=C\C(=O)O
active: [6] 27.3 µM
not listed: [9] | [16] | [18] | [19] | [20]
inactive: all other assays above

C=CCN1C[C@H](C(=O)N(CCCN(C)C)C(=O)NCC)C[C@@H]2c3cccc4[nH]cc(c34)C[C@H]21
not listed: [10] | [12] | [14] | [19] | [20]
inactive: all other assays above

c1ccc(-c2nn[nH]n2)cc1
not listed: [11] | [13] | [16] | [17]
inactive: all other assays above

COP(=O)(O)OP(=O)(O)OC
not listed: [11] | [13] | [19] | [20]
inactive: all other assays above

NCc1ccc(S(N)(=O)=O)cc1
not listed: [16] | [17]
inactive: all other assays above

CC/C=C\CCOC(=O)c1ccccc1O
not listed: [7] | [18] | [19] | [20]
inactive: all other assays above

CC1(C)Cc2cccc(N)c2O1
not listed: [5] | [14] | [17]
inactive: all other assays above

CSc1cnccn1
not listed: [6] | [18] | [19]
inactive: all other assays above

CCCCOC(=O)C(C)O (stereo unspecified)
not listed: [5]
inactive: all other assays above

CCCCCC(C)O (stereo unspecified)
not listed: [7] | [16] | [18] | [19] | [20]
inactive: all other assays above

O=C(Cn1ccnc1[N+](=O)[O-])NCc1ccccc1
not listed: [5] | [14] | [16] | [18]
inactive: all other assays above

CN1CCOC(c2ccccc2)c2ccccc2C1 (stereo unspecified)
not listed: [5] | [16] | [18]
inactive: all other assays above

CC(N)CCCC(C)(C)O (stereo unspecified)
not listed: [7] | [8] | [16] | [19] | [20]
inactive: all other assays above

O=Cc1cc2ccccc2o1
not listed: [6] | [19] | [20]
inactive: all other assays above

COc1ccc2c(c1)c1c3n2CCN(C)C3=NCC1
active: [1] 13.3 µM
not listed: [5] | [13] | [19] | [20]
inactive: all other assays above
